Screening data (PubChem BioAssay)
Sampled rows, rich in hits. Any-hit rate of the full collection: about 2.8%.
Pol kappa inh: qHTS for Inhibitors of Polymerase Kappa; DNA polymerase kappa (Homo sapiens), Q9UBT6; purified Pol kappa, fluorescent DNA synthesis assay, 10 min; Potency, µM (doses to about 107 µM), for the others: top-dose activity, negative = inhibition, actives largely listed as inhibitors; 400,000 compounds, 0.53% hits; AID 588579, 2011; further: potency means the concentration at half of the fitted maximal effect; on the % scale 0 is the no-effect control and ±100 the full control effect
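Kinetic fluorescence readout at 0 and 10 min followed reaction start with substrate at 50 nM final. Beforehand, enzyme (10 nM Pol kappa) stood 15 min with compound at room temperature; buffer-only wells were negative controls.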
Pol iota inh: qHTS for Inhibitors of Polymerase Iota; AID 588590, 2011; 390,000 compounds, 1% hits; Pol iota fluorescent replication assay, 10 min; Potency, µM (titrated, usually from 115 µM), for the others: at the top dose activity, negative = inhibition, most hits filed as inhibitors; DNA polymerase iota (Homo sapiens), Q9UNA4; further: potency means the concentration at half of the fitted maximal effect
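Pol iota at 10 nM preincubated 15 min with compounds at room temperature; reaction started with fluorescent substrate, 50 nM final. Fluorescence read kinetically at 0 and 10 min; buffer-only wells as negative control.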
Pol beta inh: qHTS Assay for Inhibitors of DNA Polymerase Beta; P06746; Pol beta primer extension/strand displacement, fluorescence kinetic; Potency, µM (highest dose often 114 µM), for inactives: at the highest dose activity change, negative = inhibition, most hits filed as inhibitors; 340,000 compounds, 1.3% hits; AID 485314, 2010; further: potency means the concentration at half of the fitted maximal effect; on the % scale 0 is the no-effect control and ±100 the full control effect
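Pol beta (10 nM) was preincubated with compound for 15 min at room temperature. The reaction was then started with 50 nM substrate and read immediately and after a further 10 min at room temperature.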
PI5P4K alpha inh: qHTS for Inhibitors of phosphatidylinositol 5-phosphate 4-kinase (PI5P4K); Phosphatidylinositol 5-phosphate 4-kinase type-2 alpha (Homo sapiens), P48426; PI5P4Kalpha enzyme, ADP-Glo luminescence, 60 min; stronger effect = lower value; max response, %; 330,000 compounds, 1.2% hits; AID 652105, 2013; active means max response of -50% or lower; inconclusive means between -30% and -50%; inactive means -30% or higher; further: value at the top dose of about 77 µM; on the % scale 0 is the no-effect control and ±100 the full control effect
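ADP-Glo luminescence end-point read after a 60 min room-temperature kinase reaction of PI5P4Kalpha plus substrate, initiated with ATP at 5 microM final. Buffer: 0.038 M HEPES pH 7.4, EGTA, 0.1% CHAPS, 5% DMSO.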
POLH inh: qHTS for Inhibitors of Polymerase Eta; DNA polymerase eta (Homo sapiens), Q9Y253; Potency, µM (doses to about 114 µM), for the others: top-dose activity change, negative = inhibition, most hits filed as inhibitors; 390,000 compounds, 1.2% hits; recombinant Pol eta, fluorescent DNA replication assay; further: potency means the concentration at half of the fitted maximal effect; on the % scale 0 is the no-effect control and ±100 the full control effect
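Pol eta at 10 nM preincubated with compounds 15 min at room temperature; reaction started with fluorescent substrate (50 nM final) and read kinetically at 0 and 10 min.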
WRN helicase inh: qHTS for Inhibitors of WRN Helicase | Bifunctional 3'-5' exonuclease/ATP-dependent helicase WRN (Homo sapiens), Q14191 | WRN helicase unwinding, fluorescent forked duplex, kinetic | Potency, µM (series often up to 114 µM), without a hit: top-dose activity change, negative = inhibition, most hits filed as inhibitors | 360,000 compounds, 0.46% hits; further: potency means the concentration at half of the fitted maximal effect; on the % scale 0 is the no-effect control and ±100 the full control effect; nearly all actives have a fitted effect of over 55% in size
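Enzyme (20 nM final) and test compound sit together 15 min at room temperature before substrate addition. Substrate is a single-forked duplex oligonucleotide (100 nM) labelled with fluorophore and quencher, with 2 mM ATP; helicase unwinding raises red fluorescence, read kinetically.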
* marks the source's active call; other numbers are inactive results; ? = inconclusive; . = not tested or not shown; [ ] = remark or other dose. Unless noted, the call rests on the fitted dose curve; in most records, active means well fitted curve in the direction sought with a large enough effect; inconclusive means small, poorly fitted or top-dose-only effect, or another doubt; inactive means no such curve, though single readings can be large; an effect the other way counts as inactive or inconclusive.

SMILES	Pol kappa inh	Pol iota inh	Pol beta inh	PI5P4K alpha inh	POLH inh	WRN helicase inh
Cc1ccc(/C=N/Nc2cc(C)nc(NCc3ccccc3)n2)cc1	-13%	6%	-8%	-4	-11%	-3%
CCN(CC)c1ccc(C=C2C(=O)OC3(CCCCC3)OC2=O)cc1	-2%	?	1%	-1	-1%	50µM*
COC(=O)n1c(=S)oc2cc(Cl)ccc21	.	.	1%	.	.	.
Cc1cc(Nc2cccc(C(F)(F)F)c2)n2nc(C)nc2n1	-3%	20%	-26%	1	-19%	-3%
Oc1c(Br)cc(Br)c2cccnc12	9%	82%	.	-22	-17%	2%
CCOc1ccc(CCN2C(=S)N([C@@H](Cc3ccc(O)cc3)CN3CCC[C@@H]3CN3C(=S)NC[C@@H]3Cc3ccc(O)cc3)C[C@@H]2Cc2ccc(O)cc2)cc1	.	.	.	-25	.	-11%
O=[N+]([O-])c1ccc2c(c1)/C(=N\O)c1ccccc1-2	1%	80%	-2%	-6	-17%	-20%
CCCC(=NCCc1c(C)[nH]c2ccccc12)C1=C(O)CC(c2ccccc2)CC1=O (stereo unspecified)	-7%	89µM*	2%	10	-25%	0%
O=c1/c(=C\c2cccn2-c2ccccc2)sc2nc3ccccc3n12	-1%	19%	9%	-11	5%	7%[57.1 µM]
CCOC(=O)c1c2c([nH]c(=S)c1C#N)CCCC2	-17%	?	?	?	79µM*	-27%
CSc1ccc(/C=N/NC(=O)CN2CCN(Cc3ccc(C)cc3)CC2)cc1	-1%	35%	-28%[57.1 µM]	5	-1%	-2%
c1ccc2c(-c3cccc4nccn34)cncc2c1	.	.	.	?	.	-2%
COc1cc(/C=C2/C(=O)NN(c3cccc(F)c3)C2=O)ccc1OC(=O)c1ccco1	-7%	?	?	-26	?	50µM*
CC(C)N(C(=O)c1cc2c(Cl)nc3ccccc3c2s1)C1CCCCC1	-10%	2%	10%	.	-21%	.
S=C(NCCCc1cnc[nH]1)NCCCN(Cc1ccc(Cl)cc1)c1ncc(Br)cn1	-17%	?	.	.	.	.
O=C1C=CC2(O[C@H](c3ccccc3)[C@@H](c3ccccc3)O2)[C@H](Sc2ccccc2O)C1	-3%	22µM*	.	-11	?	11µM*
COc1cc(NC(=O)CSc2ncc(S(=O)(=O)c3ccc(Br)cc3)c(=O)[nH]2)cc(OC)c1	-17%	?	50µM*	.	?	.
COc1ccc(Br)cc1CNC(=O)CN1C(=O)C(c2ccccc2)Oc2cccnc21 (stereo unspecified)	-15%	?	?	-16	-14%	-5%
Cc1cc(C)c(C)c(S(=O)(=O)ON2C(=O)c3ccccc3C2=O)c1C	-8%	-16%	3%	-13	-14%	?
CC1CCN(c2c(NCc3ccc(C(=O)NCCc4ccc(Cl)cc4)cc3)c(=O)c2=O)CC1	-20%	?	32µM*	2	-13%	-4%
O=C1C(=O)C(c2ccc(O)cc2O)Oc2cc(O)cc(O)c21 (stereo unspecified)	13µM*	10µM*	.	.	.	.
NS(=O)(=O)c1ccc(CCNC(=O)c2ccc(Cl)s2)cc1	6%	13%	32%	2	-5%	1%
Cc1cccc(C)c1NC(=O)CSCC(=O)c1ccc(O)c(O)c1	-40%	20µM*	-26%	-5	?	?
O=c1cc(-c2ccc(O)c(O)c2)oc2ccccc12	14µM*	.	.	.	.	.
O=C(CCn1c(=O)[nH]c2ccsc2c1=O)Nc1ccc(F)c(F)c1	0%	5%	-27%	-5	-8%	5%
SMILES	Pol kappa inh	Pol iota inh	Pol beta inh	PI5P4K alpha inh	POLH inh	WRN helicase inh
COc1ccc(OC)c(CNC(=O)NCc2noc3ccc(C)cc23)c1	8%	4%	4%	.	-18%	.
CC1(C)CCN2CCC(C)(C)c3c(O)ccc1c32	-20%	?	0%	-54*	-6%	?
O=C1C(Cl)=C(NCCCO)C(=O)c2ccccc21	-15%	-8%	-9%	-4	-20%	-11%
COC1(OC)C=CC(=O)C=C1NC(=O)c1ccccc1OC(C)=O	4%	10µM*	.	.	6%	.
O=C(Cc1ccccc1Cl)NC1(O)C(=O)c2ccccc2C1=O	-4%	5µM*	4%	2	?	1%[11.6 µM]
COc1cccc(/C=N/Nc2snc(SC)c2C#N)c1O	-17%	?	?	-6	?	50µM*
O=C(CSc1nnc(-c2ccc(S(=O)(=O)N3CCCC3)cc2)o1)NCc1ccco1	?	89µM*	25µM*	.	?	-26%
Cn1c(=O)n(-c2cccc(Cl)c2)c(=O)c2sc3ccccc3c21	6%	33%	14%	.	-18%	.
CCOc1ccc(C2C(C#N)=C(N)SC(N)=C2C#N)c(OCC)c1	0%	-2%	3%	-63*	-10%	-30%
COc1ccc(CC(=O)NCc2nc(-c3ccccc3)no2)cc1	8%	37%	-16%	2	-7%	-2%
O=C1OCC2OC(O)C(O)C(O)C2OC(=O)c2cc(O)c(O)c(O)c2-c2c(O)c(O)c3oc(=O)c4c(c(O)c(O)c5oc(=O)c2c3c54)-c2c1cc(O)c(O)c2O (stereo unspecified)	.	.	0.16µM*	.	.	.
NCCc1nnc(SCC(=O)Nc2cccc(Cl)c2)o1	?	40µM*	25%	10	-10%	9%
O=C1NC(=S)SC1=Cc1cccs1	-3%	?	.	-67*	-8%	-34%
O=[N+]([O-])c1cc2c(cc1CN1CCN(CCOCCO)CC1)OCO2	?	7.9µM*	19%	-1	-2%	-2%[11.6 µM]
CC1CCCCC1NC1=NCCCS1 (stereo unspecified)	.	.	-18%	.	.	.
COC/C=C/C1=CC2=CC(=O)C(C)(OC(=O)c3cnc4ccccc4n3)C(=O)C2=CN1Cc1ccccc1 (stereo unspecified)	-38%	?	10µM*	-26	28µM*	-21%
CCn1c(SCC(=O)Nc2ccc3c(c2)c2ccccc2n3CC)nnc1-c1ccco1	35µM*	?	2%	.	25µM*	185%
